# From PubChem BioAssay (Tox21)
# Several values for one entry are separate records, joined by “and”; a condition that tells them apart may be missing. Equal entries are not always repeated. A number with no mark means an inactive call. Inconclusive results are not listed. Where a call stands in place of a potency, no number is given. Activity calls are given as the source filed them. Unless noted, calls come from the whole dose curve; as a rule, active = well fitted curve in the direction sought with a large enough effect in the repeat runs; inconclusive = weak or mixed curves; inactive = no such curve, though single readings can be large; an effect the other way counts as inactive or inconclusive.
# Legend:
# [1] = qHTS assay to identify small molecule antagonists of the glucocorticoid receptor (GR) signaling pathway - cell viability counter screen (AID 720693); note: nearly all actives have a fitted effect of over 55% in size
# [2] = qHTS assay for identifying genotoxic compounds that show differential cytotoxicity against isogenic chicken DT40 cell lines with known DNA damage response pathways - wild type cell line (AID 743012); note: nearly all actives have a fitted effect of over 60% in size; note: potency is the fitted concentration of half-maximal effect
# Method in brief: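 Parental DNA repair-proficient DT40 cells, 300 per well, were pre-incubated ~0.5 h at 37 C/5% CO2, pin-dosed with compounds in DMSO, then incubated 40 h. Viability was read as CellTiter-Glo luminescence after 30 min at room temperature.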
# [3] = qHTS assay for identifying genotoxic compounds that show differential cytotoxicity against isogenic chicken DT40 cell lines with known DNA damage response pathways - Rad54/Ku70 mutant cell line (AID 743015); note: nearly all actives have a fitted effect of over 60% in size; note: potency is the fitted concentration of half-maximal effect
# [4] = qHTS assay to identify small molecule antagonists of the androgen receptor (AR) signaling pathway - cell viability counter screen (AID 743033; note: nearly all actives have a fitted effect of over 45% in size)
# [5] = qHTS assay to identify small molecule antagonists of the androgen receptor (AR) signaling pathway using the MDA cell line - cell viability counter screen (AID 743041; note: nearly all actives have a fitted effect of over 45% in size; note: potency is the fitted concentration of half-maximal effect)
# Method in brief: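 Cells were plated at 3,000 per well and left 5 h. Compounds in DMSO were then pinned in, followed by R1881. After 16 h at 37C, CellTiter-Fluor fluorescence gave viability.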
# [6] = qHTS assay to identify small molecule antagonists of the thyroid receptor (TR) signaling pathway - cell viability counter screen (AID 743064); note: nearly all actives have a fitted effect of over 50% in size; note: potency is the fitted concentration of half-maximal effect
# Method in brief: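 GH3.TRE-Luc rat pituitary cells carrying a TRE-luciferase reporter were treated with compound plus 1 nM T3 (final) for 23.5 h at 37 °C. Viability was then read in the same wells by CellTiter-Fluor fluorescence after a further 30 min.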
# [7] = qHTS assay to identify small molecule antagonists of the thyroid receptor (TR) signaling pathway (AID 743065); note: nearly all actives have a fitted effect of over 55% in size; note: potency is the fitted concentration of half-maximal effect
# Method in brief: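 Antagonism measured as loss of luciferase signal in GH3 cells stably carrying a TRE-luciferase reporter, co-treated with compound and T3 (1 nM final) for 23.5 h at 37 C. Viability was read in the same well by CellTiter-Fluor.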
# [8] = tested on: thyroid hormone receptor (rat, GH3 cells); experiment: qHTS assay to identify small molecule agonists of the thyroid receptor (TR) signaling pathway (AID 743066; calls by dose curve)
# [9] = target: Estrogen receptor (Homo sapiens) (UniProt P03372); experiment: qHTS assay to identify small molecule antagonists of the estrogen receptor alpha (ER-alpha) signaling pathway (AID 743069; active = well fitted curve in the direction sought with a large enough effect in the signal ratio in the repeat runs, not every such curve was filed as active; the % refers to the signal ratio)
# Method in brief: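 ER-alpha-UAS-bla GripTite HEK293 line; 2% charcoal-stripped FBS overnight; plated, 4 hr 37C/5% CO2; cpd in DMSO + 17beta-estradiol, 18 hr 37C; LiveBLAzer B/G FRET substrate 2 hr RT; fluorescence intensity.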
# [10] = qHTS assay to identify small molecule antagonists of the estrogen receptor alpha (ER-alpha) signaling pathway - cell viability counter screen (AID 743074; calls by dose curve;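 note: HEK293 cells carrying ER-alpha-UAS-bla reporter stimulated with 17beta-estradiol; nearly all actives have a fitted effect of over 45% in size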)
# [11] = target: Estrogen receptor (Homo sapiens) (UniProt P03372); experiment: qHTS assay to identify small molecule agonists of the estrogen receptor alpha (ER-alpha) signaling pathway (AID 743075; calls by dose curve)
# [12] = target: Estrogen receptor (Homo sapiens) (UniProt P03372); experiment: qHTS assay to identify small molecule agonists of the estrogen receptor alpha (ER-alpha) signaling pathway using the BG1 cell line (AID 743079); settings: BG1Luc4E2 cells, ERE-luciferase agonist, 22 h; activation: at 70.3 µM (top of the series); note: nearly all actives have a fitted effect of over 20% in size
# [13] = qHTS assay to identify small molecule antagonists of the estrogen receptor alpha (ER-alpha) signaling pathway using the BG1 cell line (AID 743080; calls by dose curve;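 note: BG1 cells stimulated with 17beta-estradiol alongside compound; nearly all actives have a fitted effect of over 25% in size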)
# Method in brief: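 Luciferase inhibition measured with ONE-Glo after 30 min at RT in BG1Luc4E2 cells given test compounds and 17beta-estradiol for 21.5 h at 37 C; CellTiter-Fluor viability read in the same wells beforehand.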
# [14] = qHTS assay to identify small molecule antagonists of the estrogen receptor alpha (ER-alpha) signaling pathway using the BG1 cell line - cell viability counter screen (AID 743081);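 note: compound given together with 17beta-estradiol as the ER stimulus; nearly all actives have a fitted effect of over 45% in size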; note: potency is the fitted concentration of half-maximal effect
# Aromatase (Homo sapiens) = Aromatase (Homo sapiens) (UniProt P11511); experiment: qHTS assay to identify aromatase inhibitors (AID 743083); note: nearly all actives have a fitted effect of over 55% in size; note: potency is the fitted concentration of half-maximal effect
# [15] = qHTS assay to identify aromatase inhibitors - cell viability counter screen (AID 743084);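 note: cells stimulated with testosterone during compound exposure; nearly all actives have a fitted effect of over 55% in size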; note: potency is the fitted concentration of half-maximal effect
# [16] = qHTS assay for identifying genotoxic compounds that show differential cytotoxicity against isogenic chicken DT40 cell lines with known DNA damage response pathways - Rev3 mutant cell line (AID 743014); note: nearly all actives have a fitted effect of over 55% in size; note: potency is the fitted concentration of half-maximal effect
# [17] = target: Androgen receptor (Homo sapiens) (UniProt P10275); experiment: qHTS assay to identify small molecule agonists of the androgen receptor (AR) signaling pathway (AID 743036; active = well fitted activation curve with a large enough effect in the signal ratio in the repeat runs, with a control signal flat, not every such curve was filed as active; the % refers to the signal ratio)
# Method in brief: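 HEK293 cells stably carrying a UAS-driven beta-lactamase reporter (GeneBLAzer AR-UAS-bla-GripTite) were plated at 2,000 cells/well, rested 4 h at 37C, then exposed to compounds in DMSO for 16 h. LiveBLAzer B/G FRET substrate was added for 2 h at room temperature; fluorescence read.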
# [18] = target: Androgen receptor (Homo sapiens) (UniProt P10275); experiment: qHTS assay to identify small molecule agonists of the androgen receptor (AR) signaling pathway using the MDA cell line (AID 743040; note: nearly all actives have a fitted effect of over 20% in size)
# Method in brief: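 Cells plated, 5 h at 37C/0% CO2; compound or DMSO pinned; 16 h at 37C; ONE-Glo added; luminescence measured after 30 min at room temperature. Reporter line: MDA-kb2 with MMTV-luciferase responsive to AR and GR.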
# [19] = target: Androgen receptor (Homo sapiens) (UniProt P10275); experiment: qHTS assay to identify small molecule antagonists of the androgen receptor (AR) signaling pathway using the MDA cell line (AID 743042; note: nearly all actives have a fitted effect of over 55% in size; note: potency is the fitted concentration of half-maximal effect)
# Method in brief: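 Antagonist mode: compounds plus R1881 agonist added to MDA-kb2 AR-luc cells, incubated 16 h at 37C. Luciferase reporter luminescence quantified, with multiplexed CellTiter-Fluor readout for cell viability.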
# Chain of Androgen receptor (Homo sapiens) (P10275 whole entry, looked up): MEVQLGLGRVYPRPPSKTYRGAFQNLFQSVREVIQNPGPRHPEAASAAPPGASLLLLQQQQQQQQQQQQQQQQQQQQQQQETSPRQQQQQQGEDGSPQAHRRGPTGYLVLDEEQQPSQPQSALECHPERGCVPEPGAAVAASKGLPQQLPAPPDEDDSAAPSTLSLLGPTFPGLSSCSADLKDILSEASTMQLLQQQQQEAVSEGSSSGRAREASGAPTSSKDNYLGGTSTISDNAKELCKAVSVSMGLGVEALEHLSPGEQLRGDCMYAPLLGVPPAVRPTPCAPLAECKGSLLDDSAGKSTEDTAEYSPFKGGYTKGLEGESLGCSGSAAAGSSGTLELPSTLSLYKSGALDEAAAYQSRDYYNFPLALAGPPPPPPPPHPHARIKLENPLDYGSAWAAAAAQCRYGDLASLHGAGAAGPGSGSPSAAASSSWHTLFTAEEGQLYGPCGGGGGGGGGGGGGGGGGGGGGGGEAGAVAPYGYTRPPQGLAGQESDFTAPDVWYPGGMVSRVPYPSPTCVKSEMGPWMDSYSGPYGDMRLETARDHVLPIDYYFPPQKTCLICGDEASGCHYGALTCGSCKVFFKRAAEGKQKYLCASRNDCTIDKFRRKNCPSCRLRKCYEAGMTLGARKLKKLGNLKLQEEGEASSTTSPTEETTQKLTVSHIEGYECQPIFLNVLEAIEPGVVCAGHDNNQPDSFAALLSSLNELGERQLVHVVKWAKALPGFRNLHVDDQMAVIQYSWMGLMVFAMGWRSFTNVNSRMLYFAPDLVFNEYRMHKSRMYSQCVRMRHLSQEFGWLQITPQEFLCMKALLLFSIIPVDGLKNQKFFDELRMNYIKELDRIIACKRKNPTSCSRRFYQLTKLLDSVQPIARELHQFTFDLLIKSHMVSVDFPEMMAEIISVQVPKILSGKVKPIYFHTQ
# Chain of Estrogen receptor (Homo sapiens) (P03372 whole entry, looked up): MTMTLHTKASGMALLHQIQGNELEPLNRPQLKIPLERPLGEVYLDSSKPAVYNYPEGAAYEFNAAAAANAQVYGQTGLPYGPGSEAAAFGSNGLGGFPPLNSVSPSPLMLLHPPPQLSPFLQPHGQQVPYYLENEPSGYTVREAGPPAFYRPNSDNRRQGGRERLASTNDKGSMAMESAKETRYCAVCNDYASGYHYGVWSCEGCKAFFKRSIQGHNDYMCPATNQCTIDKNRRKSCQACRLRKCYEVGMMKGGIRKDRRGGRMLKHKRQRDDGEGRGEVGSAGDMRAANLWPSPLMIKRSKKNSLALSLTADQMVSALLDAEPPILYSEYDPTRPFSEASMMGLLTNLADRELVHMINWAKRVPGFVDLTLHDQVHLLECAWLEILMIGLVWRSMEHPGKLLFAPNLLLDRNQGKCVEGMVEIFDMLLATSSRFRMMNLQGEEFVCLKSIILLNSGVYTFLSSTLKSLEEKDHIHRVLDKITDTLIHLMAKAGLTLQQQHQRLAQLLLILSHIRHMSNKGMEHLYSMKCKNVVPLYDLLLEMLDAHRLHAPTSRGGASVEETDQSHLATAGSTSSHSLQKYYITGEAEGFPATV
# Chain of Aromatase (Homo sapiens) (P11511 whole entry, looked up): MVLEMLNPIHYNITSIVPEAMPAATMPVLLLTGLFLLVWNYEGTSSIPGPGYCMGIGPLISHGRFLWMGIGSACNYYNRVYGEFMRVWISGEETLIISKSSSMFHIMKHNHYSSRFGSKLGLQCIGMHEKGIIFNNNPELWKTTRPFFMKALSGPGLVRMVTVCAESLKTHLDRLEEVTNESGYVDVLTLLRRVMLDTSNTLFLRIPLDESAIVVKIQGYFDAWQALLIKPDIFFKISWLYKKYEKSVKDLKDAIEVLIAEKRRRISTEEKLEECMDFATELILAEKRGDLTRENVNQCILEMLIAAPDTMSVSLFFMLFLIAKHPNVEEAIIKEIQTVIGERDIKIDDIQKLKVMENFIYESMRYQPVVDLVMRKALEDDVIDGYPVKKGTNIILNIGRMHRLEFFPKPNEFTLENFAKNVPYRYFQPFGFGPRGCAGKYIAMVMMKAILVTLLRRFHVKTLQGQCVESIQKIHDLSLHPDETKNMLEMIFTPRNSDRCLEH
SMILES,Potency [1],Potency [2],Potency [3],Potency [4],Potency [5],Potency [6],Potency [7],outcome [8],Potency [9],Potency [10],Potency [11],Potency [12],Potency [13],Potency [14],Potency (Aromatase (Homo sapiens)),Potency [15],Potency [16],Potency [17],Potency [18],Potency [19]
O=C1NCCN1,inactive,inactive,inactive,inactive,inactive,inactive,inactive,inactive,inactive,inactive,inactive,inactive,inactive,inactive,inactive,inactive,,,,
Cc1cc(C(=C2C=CC(=Nc3ccc(S(=O)(=O)O)cc3S(=O)(=O)O)C=C2)c2ccc(Nc3ccc(S(=O)(=O)O)cc3)cc2)ccc1N,inactive,inactive,,,inactive,inactive,inactive,inactive,inactive,inactive,inactive,inactive,inactive,inactive,inactive,inactive,inactive,,,
CNC(=O)N(c1ccccc1)c1ccccc1,inactive,inactive,inactive,inactive,inactive,inactive,inactive,inactive,inactive,inactive,inactive,inactive,inactive,inactive,inactive,inactive,,inactive,inactive,inactive
Cc1oc(C)c(C(=O)Nc2ccccc2)c1C,inactive,13.7 µM (active),,,,inactive,24.3 µM (active),inactive,,,inactive,,,,13.7 µM (active),inactive,10.9 µM (active),,,
CC(C)(C)CC(C)(C)c1ccc(OCCO)cc1,inactive,3.76 µM (active) and 13.6 µM (active),,,27.8 µM (active) and 48.3 µM (active),11.9 µM (active) and 60.8 µM (active),,,,inactive,inactive,,,24.2 µM (active),26.6 µM (active) and 43 µM (active),33.5 µM (active) and 30.5 µM (active),6.68 µM (active) and 7.65 µM (active),inactive,inactive,11.9 µM (active) and 9.63 µM (active)
CCn1cc(C(=O)O)c(=O)c2cc(F)c(N3CCNCC3)nc21,inactive,inactive,,inactive,inactive,inactive,inactive,inactive,inactive,inactive,inactive,inactive,inactive,inactive,inactive,inactive,inactive,,,
CCn1nc(C)c2c1C(=O)NCC(c1ccc(O)cc1)=N2,inactive,61.1 µM (active),,,inactive,inactive,inactive,inactive,,inactive,inactive,inactive,inactive,inactive,inactive,inactive,34.4 µM (active),,,
C[N+]1(C)CCC(=C(c2ccccc2)c2ccccc2)CC1,inactive,inactive,,,inactive,inactive,inactive,inactive,,inactive,,,,inactive,inactive,inactive,inactive,,,
CCCCC(CC)C(=O)OCCOCCOCCOCCOC(=O)C(CC)CCCC (centres undefined),inactive,27.3 µM (active),,inactive,inactive,inactive,,inactive,inactive,inactive,inactive,inactive,inactive,inactive,,,43.3 µM (active),,,
CC(N)CN (centres undefined),inactive,inactive,,inactive,inactive,inactive,inactive,inactive,inactive,inactive,inactive,inactive,inactive,inactive,inactive,inactive,inactive,,,
C[C@@H]1C[C@H]2[C@@H]3CCC4=CC(=O)C=C[C@]4(C)[C@@]3(F)[C@@H](O)C[C@]2(C)[C@H]1C(=O)CO,inactive,13.3 µM (active),26.6 µM (active),inactive,inactive,inactive,,inactive,,inactive,,,,inactive,inactive,inactive,,,,
CO[Si](C)(OC)OC,inactive,inactive,,inactive,inactive,inactive,inactive,inactive,inactive,inactive,inactive,inactive,inactive,inactive,inactive,inactive,inactive,,,
